Data as given in PubChem BioAssay (NCATS).
Records with an inconclusive call do not appear. Activity calls are given as the source filed them. Unless noted, calls follow the shape of the dose curve; as a rule, active = well fitted curve in the direction sought with a large enough effect; inconclusive = small, poorly fitted or top-dose-only effect, or another doubt; inactive = no such curve, though single readings can be large; an effect the other way counts as inactive or inconclusive.

How the values were obtained:
[1] = P-glycoprotein substrates identified in KB-3-1 adenocarcinoma cell line, qHTS therapeutic library screen (AID 1346986); also: nearly all actives have a fitted effect of over 60% in size
Procedure, shortened: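 72 h cell-killing screen, 500 cells/well, CellTiter-Glo luminescence. Paired lines KB-3-1/KB-8-5-11; P-gp dependence checked by tariquidar co-treatment and HEK-293 MDR-19 versus empty-vector cells.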

[2] = P-glycoprotein substrates identified in KB-8-5-11 adenocarcinoma cell line, qHTS therapeutic library screen (AID 1346987); also: nearly all actives have a fitted effect of over 65% in size; also: potency is read from the fitted curve at half-maximal effect; as to activity change, negative = cytotoxicity: % is scaled to controls: 0 for no effect and ±100 for the full control effect
Procedure, shortened: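 Luminescence from CellTiter-Glo, read 5 min after addition, quantified survival of KB-8-5-11 (P-gp-overexpressing) cells exposed to compounds for 72 h. AC50 was derived from concentration-response curves.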

[3] = tested on: Zika virus NS2B-NS3 protease (unlinked complex); assay: Primary screen GU Rhodamine qHTS for Zika virus inhibitors: Unlinked NS2B-NS3 protease assay (AID 1347159); also: % is scaled to controls: 0 for no effect and ±100 for the full control effect; nearly all actives have a fitted effect of over 60% in size
Procedure, shortened: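 Unlinked NS2B/NS3, 25 nM; Rhod110 peptide, 1.5 microM; compounds, up to 114 microM. Reaction run 15 min at RT in 10 mM Tris-HCl pH 8.0, 0.01% Tween 20; kinetic fluorescence change fitted with a 4-parameter Hill model.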

KB-3-1 = assay: Cytotoxic Profiling of Annotated Libraries Using Quantitative High-Throughput Screening (AID 1296008); conditions: Five cell lines viability, CellTiter-Glo ATP luminescence, 48-72 h; max response: stronger effect = lower value; also: nearly all actives have a fitted effect of over 60% in size; also: potency is read from the fitted curve at half-maximal effect
Procedure, shortened: (§1)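 Compounds were pin-transferred onto cells and incubated 48 or 72 hr at 37 degree Celsius, 95% humidity. CellTiter-Glo was added, plates sat 10 min at room temperature, then ATP-coupled luminescence was imaged as the viability read-out.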

HACAT = assay: qHTS assay to identify novel small-molecules to repurpose for Merkel cell carcinoma treatment (AID 1296009); conditions: MCC and control cell lines, CellTiter-Glo viability, 72 h; at 44.8 µM (top of the series) unless noted; also: nearly all actives have a fitted effect of over 60% in size; also: potency is read from the fitted curve at half-maximal effect
Procedure, shortened: (§2)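 Viability readout: ATP luminescence (CellTiter-Glo) after 72 hr drug exposure at 37 degree celsius. Dose-response format was 8 points for NPC and 11 points for MIPE; data normalized to in-plate controls.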

NIH3T3 = assay: as above; conditions: MCC and control cell lines, CellTiter-Glo viability, 72 h; at 44.8 µM (top of the series) unless noted
Procedure, shortened: as §2

SKOV3 = assay: Primary qHTS to identify gynecologic anti-cancer compounds using libraries of approved drugs and bioactive compounds (AID 1345084); conditions: Gynecologic cancer cell panel viability, ATPlite luminescence, 48 h; series mostly up to 57.5 µM; also: nearly all actives have a fitted effect of over 55% in size; also: potency is read from the fitted curve at half-maximal effect; as to activity change, negative = cytotoxicity: % is scaled to controls: 0 for no effect and ±100 for the full control effect
Procedure, shortened: (§3)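 Cytotoxicity screen measuring ATP content by luciferase luminescence. Each compound is applied at five concentrations for 48 h at 37 C with 5% CO2.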

[4] = Primary qHTS for inhibitors of nuclear receptor binding SET domain protein 2 (NSD2) in an isogenic RCH-ACV NSD2 p.E1099K mutant (9B) (AID 1645876); also: nearly all actives have a fitted effect of over 70% in size; also: potency is read from the fitted curve at half-maximal effect; as to activity change, negative = viability loss: % is scaled to controls: 0 for no effect and ±100 for the full control effect
[5] = Primary qHTS for inhibitors of nuclear receptor binding SET domain protein 2 (NSD2) in an RCH-ACV wild type WT cells (2C) (AID 1645877); also: nearly all actives have a fitted effect of over 70% in size; also: potency is read from the fitted curve at half-maximal effect
HEK293 = assay: Cytotoxic Profiling of Annotated Libraries Using Quantitative High-Throughput Screening (AID 1296008); conditions: Five cell lines viability, CellTiter-Glo ATP luminescence, 48-72 h; max response: stronger effect = lower value; also: nearly all actives have a fitted effect of over 60% in size; also: potency is read from the fitted curve at half-maximal effect
Procedure, shortened: as §1

HeLa = assay: Primary qHTS to identify gynecologic anti-cancer compounds using libraries of approved drugs and bioactive compounds (AID 1345084); conditions: Gynecologic cancer cell panel viability, ATPlite luminescence, 48 h; series mostly up to 57.5 µM; also: nearly all actives have a fitted effect of over 55% in size; also: potency is read from the fitted curve at half-maximal effect; as to activity change, negative = cytotoxicity: % is scaled to controls: 0 for no effect and ±100 for the full control effect
Procedure, shortened: as §3

[6] = molecular target: Cytochrome P450 2C9 (Homo sapiens) (UniProt P11712); assay: Cytochrome P450 family 2 subfamily C member 9 (CYP2C9) small molecule antagonists: luciferase biochemical (cell-free) qHTS assay (AID 1645842; active = well fitted curve in the direction sought with a large enough effect in the repeat runs; an effect the other way counts as inactive or inconclusive; also: nearly all actives have a fitted effect of over 55% in size; also: potency is read from the fitted curve at half-maximal effect)
Procedure, shortened: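 P450-Glo CYP2C9 system: proluciferin substrate with enzyme in mix containing 0.4% BSA, 10 min at room temperature, then NADPH regeneration solution added and incubated 1 h at 37C. Detection reagent stopped reaction; luminescence read after 20 min as RLU.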

[7] = molecular target: Catechol O-methyltransferase (Homo sapiens) (UniProt P21964); assay: Confirmatory Screen for Target Class Profiling of Small Molecule Inhibitors of Methyltransferases (AID 1745852); conditions: MTase-Glo luminescence, SAH detection, recombinant enzyme; measured here: COMT max response; stronger effect = lower value
[8] = molecular target: Guanidinoacetate N-methyltransferase (Homo sapiens) (UniProt Q14353); assay: as above; conditions: activity change, negative = inhibition: at 57.3 µM (top of the series) unless noted
[9] = molecular target: Nicotinamide N-methyltransferase (Homo sapiens) (UniProt P40261); assay: as above; conditions: MTase-Glo luminescence, SAH detection, recombinant enzyme; measured here: NNMT max response; stronger effect = lower value
[10] = molecular target: Phenylethanolamine N-methyltransferase (Homo sapiens) (UniProt P11086); assay: as above; conditions: MTase-Glo luminescence, SAH detection, recombinant enzyme; measured here: PNMT max response; stronger effect = lower value
CRL-7250 = normal cell line; assay: qHTS assay to identify novel small-molecules to repurpose for Merkel cell carcinoma treatment (AID 1296009); conditions: MCC and control cell lines, CellTiter-Glo viability, 72 h; series mostly up to 92 µM; also: nearly all actives have a fitted effect of over 60% in size; also: potency is read from the fitted curve at half-maximal effect
Procedure, shortened: as §2

[11] = qHTS drug screen for cell cycle checkpoint inhibitors in PARPi-resistant BRCA-mutant ovarian cancer cell lines. (AID 1963452; calls by dose curve; also: potency is read from the fitted curve at half-maximal effect); conditions: PEO1/OlaR viability, CellTiter-Glo luminescence, 96 h; for Z-AUC: stronger effect = lower value
Procedure, shortened: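 PEO1, PEO4 and PEO1/OlaR ovarian cancer cells, 600 per well, exposed 96 h at 37C to a dilution series. Viability read by CellTiter-Glo luminescence, normalized to DMSO and empty wells; activity summarized as Z-AUC.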

[12] = molecular target: Cytochrome P450 2D6 (Homo sapiens) (UniProt P10635); assay: Cytochrome P450 family 2 subfamily D member 6 (CYP2D6) small molecule antagonists: luciferase biochemical (cell-free) qHTS assay (AID 1645840; active = well fitted curve in the direction sought with a large enough effect in the repeat runs; an effect the other way counts as inactive or inconclusive; also: % is scaled to controls: 0 for no effect and ±100 for the full control effect; nearly all actives have a fitted effect of over 55% in size)
Procedure, shortened: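 P450-Glo CYP2D6 system: proluciferin substrate converted by enzyme to luciferin, read by luminescence proportional to activity. Enzyme-substrate mix with compound 10 min at room temperature, then NADPH regeneration 1 h before detection reagent.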

[13] = measured here: PEO1 parental Z-AUC

Chain of Cytochrome P450 2C9 (Homo sapiens) (P11712 whole entry, looked up): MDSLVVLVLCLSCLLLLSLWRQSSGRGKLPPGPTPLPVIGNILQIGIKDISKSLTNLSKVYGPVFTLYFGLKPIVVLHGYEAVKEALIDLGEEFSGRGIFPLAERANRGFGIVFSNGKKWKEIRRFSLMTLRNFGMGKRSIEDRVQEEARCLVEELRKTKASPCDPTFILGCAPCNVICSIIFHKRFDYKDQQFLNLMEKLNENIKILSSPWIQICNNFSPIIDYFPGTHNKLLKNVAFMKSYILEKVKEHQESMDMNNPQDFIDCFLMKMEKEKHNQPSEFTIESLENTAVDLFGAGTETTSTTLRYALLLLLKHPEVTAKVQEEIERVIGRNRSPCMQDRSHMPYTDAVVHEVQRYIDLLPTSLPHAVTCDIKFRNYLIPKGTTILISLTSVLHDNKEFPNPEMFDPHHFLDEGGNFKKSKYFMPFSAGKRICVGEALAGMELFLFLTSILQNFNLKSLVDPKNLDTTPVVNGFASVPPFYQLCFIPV
Chain of Nicotinamide N-methyltransferase (Homo sapiens) (P40261 whole entry, looked up): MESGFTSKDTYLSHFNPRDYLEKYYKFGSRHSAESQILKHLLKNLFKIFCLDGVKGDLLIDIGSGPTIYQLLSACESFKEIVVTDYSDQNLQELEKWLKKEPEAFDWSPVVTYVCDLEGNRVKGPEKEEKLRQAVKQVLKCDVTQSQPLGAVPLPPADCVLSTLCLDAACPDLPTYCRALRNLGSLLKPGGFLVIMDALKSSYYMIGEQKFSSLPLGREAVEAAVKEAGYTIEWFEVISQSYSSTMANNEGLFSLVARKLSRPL
Chain of Phenylethanolamine N-methyltransferase (Homo sapiens) (P11086 whole entry, looked up): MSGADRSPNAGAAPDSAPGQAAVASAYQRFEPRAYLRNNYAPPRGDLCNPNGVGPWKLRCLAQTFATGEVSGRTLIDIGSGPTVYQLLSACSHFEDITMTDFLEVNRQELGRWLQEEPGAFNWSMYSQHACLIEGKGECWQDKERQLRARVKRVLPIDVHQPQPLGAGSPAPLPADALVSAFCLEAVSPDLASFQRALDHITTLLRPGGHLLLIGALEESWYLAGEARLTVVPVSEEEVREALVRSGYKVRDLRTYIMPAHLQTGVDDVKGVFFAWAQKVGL
Chain of Catechol O-methyltransferase (Homo sapiens) (P21964 whole entry, looked up): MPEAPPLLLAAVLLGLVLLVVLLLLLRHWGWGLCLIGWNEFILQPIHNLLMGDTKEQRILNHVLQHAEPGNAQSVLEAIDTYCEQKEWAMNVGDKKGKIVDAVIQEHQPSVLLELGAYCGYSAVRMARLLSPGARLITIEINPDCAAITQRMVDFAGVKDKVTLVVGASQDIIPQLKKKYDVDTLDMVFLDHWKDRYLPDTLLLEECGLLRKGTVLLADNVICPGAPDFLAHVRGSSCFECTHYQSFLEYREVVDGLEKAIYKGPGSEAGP
Chain of Cytochrome P450 2D6 (Homo sapiens) (P10635 whole entry, looked up): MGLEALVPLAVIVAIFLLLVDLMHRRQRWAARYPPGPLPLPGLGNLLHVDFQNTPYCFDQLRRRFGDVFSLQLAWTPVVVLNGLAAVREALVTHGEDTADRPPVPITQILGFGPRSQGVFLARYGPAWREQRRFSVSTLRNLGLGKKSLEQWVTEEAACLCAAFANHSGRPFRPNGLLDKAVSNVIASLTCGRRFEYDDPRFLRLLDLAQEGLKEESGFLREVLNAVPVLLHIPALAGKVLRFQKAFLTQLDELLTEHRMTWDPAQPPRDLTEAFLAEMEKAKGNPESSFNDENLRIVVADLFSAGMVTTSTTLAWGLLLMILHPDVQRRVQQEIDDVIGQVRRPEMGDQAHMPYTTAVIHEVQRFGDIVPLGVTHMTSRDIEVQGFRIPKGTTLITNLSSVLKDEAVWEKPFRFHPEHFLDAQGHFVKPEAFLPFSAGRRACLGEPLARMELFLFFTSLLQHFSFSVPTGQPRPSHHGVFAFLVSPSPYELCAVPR

C/C=C(\C)C(=O)O[C@@H]1[C@@H](C)[C@]2(O)C3C=C(C)C(=O)[C@@]3(O)CC(CO)=C[C@H]2C2C(C)(C)[C@@]21OC(=O)C(C)CC (stereo partly specified)
inactive: Potency [1] | Potency [2] | Potency [3] | outcome (KB-3-1) | outcome (HACAT) inactive [at 17.4 µM] | outcome (NIH3T3) inactive [at 17.4 µM] | Potency (SKOV3)

COC[C@]12CN(C)C3C4[C@H](OC)[C@H]1C3(C(OC)C[C@H]2O)[C@H]1C[C@@]2(O)[C@H](OC(=O)c3ccccc3)[C@@H]1[C@]4(O)[C@@H](O)[C@@H]2OC (stereo partly specified)
inactive: Potency [2] | Potency [3] | Potency [4] | Potency [5] | max response (KB-3-1) -0.453%

C=C(CO)[C@@]12O[C@@H]1[C@@]1(C)C(=CC2=O)CC[C@@H](O)[C@@H]1C
active: Potency [2] 13 µM | Potency [4] 12.9 µM | Potency [5] 12.9 µM | Potency (HEK293) 23.1 µM
inactive: Potency [3] | outcome (HACAT) | Potency (HeLa)

CCCCn1cc(C(=O)c2cccc3ccccc23)c2ccccc21
inactive: Potency [2] | Potency [3] | Potency [6] | Potency [4] | Potency [5] | max response (KB-3-1) -16.1% | outcome (HACAT) | Potency (HeLa) | Potency (SKOV3)

CCOC(=O)c1ccnc2cc(C(OCCN3CCCCC3)c3ccccc3Cl)sc12 (stereo unspecified)
active: Potency [4] 23 µM | Potency [5] 20.5 µM
9.58%: activity change, negative = inhibition [8]
-18.4%: activity [9]
-4.81%: activity [10]
inactive: Potency [2] | Potency [3] | max response (KB-3-1) 5.4% | outcome (HACAT)
-1.68%: activity [7]

C=C1[C@@H](O)[C@]2(O)OC[C@]34C2[C@]2(C)C(C[C@H]3OC(=O)[C@H](O)[C@@]14O)C(C)=CC(=O)[C@H]2O (stereo partly specified)
active: Potency [4] 4.47 µM | Potency [5] 3.17 µM
inactive: Potency [2] | Potency (HeLa) | Potency (SKOV3)

CC1CCCCCC(=O)c2c(O)cc(O)cc2CC(=O)O1 (stereo unspecified)
inactive: Potency [2] | Potency [3] | max response (KB-3-1) -18.6% | outcome (HACAT) | Potency (HeLa) | Potency (SKOV3)

Fc1cc(F)c2c(c1)[C@H]1C=CC[C@H]1C(c1cccnc1)N2 (stereo partly specified)
active: Potency [2] 4.61 µM | Potency [4] 6.49 µM | Potency [5] 8.17 µM | Potency (KB-3-1) 4.11 µM | Potency (CRL-7250) 4.61 µM | Potency (HeLa) 14.1 µM
inactive: Potency [3]

Cc1ncc(OC[C@@]2(c3cccc(F)c3)C[C@H]2C(=O)Nc2ccc(F)cn2)c(C)n1
0.108: Z-AUC ([11]; measured here: PEO4 Z-AUC)
-0.55: Z-AUC [11, 13]
inactive: Potency [4] | Z-AUC [11] -0.208 | max response (HEK293) 4.45% | outcome (HACAT) | outcome (NIH3T3)

Cc1cccc(NC(=O)c2ccc(C(F)(F)F)cc2C(=O)O)n1
inactive: Potency [1] | Potency [2] | Potency [3] | Potency [4] | Potency [5] | outcome (KB-3-1) | outcome (HACAT)

CC1=CC2/C=C(\C)CCC(O)C(O)/C=C/C(=O)C23C(=O)NC(CC(C)C)C3C1C (stereo unspecified)
active: Potency [4] 2.24 µM | Potency [5] 2 µM | Potency (HEK293) 2.82 µM
inactive: Potency [3]

CC(C)OC(=O)c1ccnc2cc(C(OCCN3CCCCC3)c3ccccc3Cl)sc12 (stereo unspecified)
3.41%: activity [7]
-30.3%: activity [9]
active: Potency [2] 20.6 µM | Potency [4] 14.5 µM | Potency [5] 18.3 µM
-6.38%: activity [10]
8.86%: activity change, negative = inhibition [8]
inactive: Potency [3] | outcome (HACAT) | Potency (HeLa) | Potency (SKOV3)

CC(=O)OC[C@]12C[C@H](OC(C)=O)C(C)=C[C@H]1O[C@@H]1[C@H](O)[C@@H](O)[C@@]2(C)[C@]12CO2
active: Potency [2] 0.904 µM | Potency [4] 0.101 µM | Potency [5] 0.0898 µM | Potency (KB-3-1) 0.18 µM

COc1ccc(C23CCC(=O)C=C2N(C)CC3)cc1OC (stereo unspecified)
active: Potency (SKOV3) 25.1 µM
inactive: Potency [2] | Potency [3] | Potency [4] | Potency [5] | max response (HEK293) -6.12% | max response (KB-3-1) -13%

CCC1(O)CCC2C3CCC4=CC(=O)CCC4C3CCC21CC (stereo unspecified)
active: Potency [4] 20.5 µM
inactive: Potency [3] | max response (KB-3-1) -10.9% | outcome (HACAT) | Potency (HeLa) | Potency (SKOV3)

Cc1sc2c(c1C)C(c1ccc(Cl)cc1)=NC(CC(=O)OC(C)(C)C)c1nnc(C)n1-2 (stereo unspecified)
active: Potency [2] 1.16 µM | Potency [4] 0.183 µM | Potency [5] 0.129 µM | Potency (HEK293) 0.651 µM

CN(CC[C@H](N)CC(=O)N[C@H]1C=C[C@@H](n2ccc(N)nc2=O)O[C@@H]1C(=O)O)C(=N)N
inactive: activity change, negative = inhibition [3] 11.2% [at 19.1 µM] | activity change, negative = viability loss [4] -2.6% [at 9.23 µM] | activity change, negative = cell killing [5] 0.799% [at 9.23 µM] | outcome (HEK293) | outcome (HACAT) inactive [at 9.27 µM] | activity change, negative = cytotoxicity (HeLa) 9.86% [at 11.6 µM]

NNC(=O)c1nn(Cc2ccc(Cl)cc2Cl)c2ccccc12
inactive: Potency [2] | Potency [3] | max response (KB-3-1) -14.6% | Potency (HeLa)

C[C@]12CC[C@H](O[C@@H]3O[C@H](CO)[C@@H](O)[C@H](O)[C@H]3O)CC1CC[C@@H]1C2CC[C@]2(C)[C@@H](C3=CC(=O)OC3)CC[C@]12O (stereo partly specified)
active: Potency [2] 6.32 µM | Potency [4] 2.52 µM | Potency [5] 3.17 µM | Potency (HEK293) 3.17 µM | Potency (HeLa) 10 µM | Potency (SKOV3) 8.91 µM
inactive: Potency [3] | outcome (NIH3T3) inactive [at 17.4 µM]

CCCCCn1cc(C(=O)C2C(C)(C)C2(C)C)c2ccccc21
inactive: Potency [2] | Potency [12] | Potency [4] | Potency [5] | max response (KB-3-1) 5.27% | outcome (HACAT) | Potency (HeLa)
active: Potency [6] 10.7 µM

CCOC(=O)C1(CCc2ccccc2)CCN(Cc2ccc(NC(C)=O)cc2)CC1
inactive: Potency [3] | max response (KB-3-1) -17.7% | Potency (HeLa) | Potency (SKOV3)

C[C@H]1CN(Cc2ccc(CC(=O)N3CCC(Nc4cccc(F)c4)CC3)cc2)CCN1
inactive: Potency [6] | max response (KB-3-1) -18.3% | Potency (HeLa) | Potency (SKOV3)
active: Potency (HEK293) 18.4 µM

C/C(=C\c1csc(C)n1)[C@@H]1C[C@@H]2O[C@@H]2CCC[C@H](C)[C@H](O)[C@@H](C)C(=O)C(C)(C)[C@@H](O)CC(=O)O1
inactive: Potency [3]
-2.36: Z-AUC ([11]; measured here: PEO4 Z-AUC)
active: Potency [2] 0.0058 µM | Potency [4] 0.0372 µM | Potency [5] 0.0263 µM | Potency [11] 0.0087 µM | Potency (HEK293) 0.0065 µM | Potency (KB-3-1) 0.0082 µM
-2.45: Z-AUC [11, 13]

CC[C@H]1/C=C\C=C/C[C@@H](C)[C@H](O)[C@@](C)(O)C(=O)[C@@H](C)[C@H](O)[C@@H](C)C(=O)[C@@H](C)[C@H](O)[C@@H](C)/C=C\C(=O)O[C@@H]2[C@H](C)[C@H](CC1)O[C@]1(CC[C@H](C)[C@H](C[C@@H](C)O)O1)[C@H]2C
active: Potency [4] 0.742 µM | Potency [5] 0.332 µM
-2.84: Z-AUC [11, 13]
-2.81: Z-AUC ([11]; measured here: PEO4 Z-AUC)
inactive: Z-AUC [11] 0.274 | max response (HEK293) -112%
